The results in this text go back to PubChem BioAssay (NCATS).

Test [1] is described as follows: qHTS drug screen for cell cycle checkpoint inhibitors in PARPi-resistant BRCA-mutant ovarian cancer cell lines. (AID 1963452; calls by dose curve; also: potency is read from the fitted curve at half-maximal effect). The conditions noted are these: PEO1/OlaR viability, CellTiter-Glo luminescence, 96 h; for Z-AUC: stronger effect = lower value. The method, boiled down: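 PEO1, PEO4 and PEO1/OlaR ovarian cancer cells, 600 per well, exposed 96 h at 37C to a dilution series. Viability read by CellTiter-Glo luminescence, normalized to DMSO and empty wells; activity summarized as Z-AUC.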
Background: In qHTS, concentration-response curves come from the screen itself.

Test [2] can be described thus: qHTS for identification of novel therapeutic agents for treatment of microphthalmiaassociated transcription factor (MiT) renal cell carcinoma (RCC) (AID 1963991; calls by dose curve; also: potency is read from the fitted curve at half-maximal effect). The note with it: CellTiter-Glo, 48 h; for z-score: stronger effect = lower value. The method, boiled down:
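Three TFE3-fusion RCC cell lines (UOK109, UOK124, UOK145), 500 cells/well, were exposed to the 1912-compound MIPE 4.0 library for 48 hours at 37 C. Viability was read by CellTiter-Glo luminescence, normalised to DMSO (100%) and empty wells (0%), with 11-concentration curve fits.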

The nature of test [3]: qHTS profiling for inhibitors of Plasmodium falciparum proliferation (AID 504749). Also: potency is read from the fitted curve at half-maximal effect.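 As to activity, negative = inhibition: 0% = DMSO vehicle and full inhibition = artemisinin control.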 As to all read-outs here: nearly all actives have a fitted effect of over 60% in size. The conditions noted are these: P. falciparum in erythrocytes, SYBR Green DNA, 72 h; for activity, negative = inhibition: at 28.7 µM (top of the series). The gist of the method: (§1)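 SYBR Green fluorescence of parasite DNA, read after lysis and overnight dark incubation, measured growth over 72 h in erythrocyte culture at 0.3% parasitemia and 2.5% hematocrit. Data normalised to DMSO and 0.29 uM artemisinin, with plate-drift correction.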

Test [4] deals with 3D7. The description is as above. The note with it: P. falciparum in erythrocytes, SYBR Green DNA, 72 h; series mostly up to 28.7 µM. The gist of the method:
as §1

For test [5], the system named is 7G8. The test is described as above. The note with it: P. falciparum in erythrocytes, SYBR Green DNA, 72 h; series mostly up to 28.7 µM. The method, boiled down: as §1
Test [6] has as its system AA1029. The test is described as above. The conditions noted are these: P. falciparum in erythrocytes, SYBR Green DNA, 72 h; series mostly up to 28.7 µM. The method, boiled down:
as §1

Test [7] relates to AS120. The description is as above. The note with it: P. falciparum in erythrocytes, SYBR Green DNA, 72 h; series mostly up to 28.7 µM. The method, boiled down:
as §1

The target of test [8] is Nuclear receptor subfamily 1 group I member 2 (Homo sapiens) (UniProt O75469). As to the kind of experiment: Dual reporter qHTS for agonist of Pregnane X Receptor (hPXR) against the NCATS DSHEA and TCM libraries: Luminescence readout (AID 1920059). Also: 0% is about no effect. The note with it: hPXR dual reporter cells, luciferase luminescence agonist; series mostly up to 40 µM. The method, boiled down: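 Luminescent PXR reporter read (ONE-Glo) after a CellTiter-Fluor viability read, following 24 h, 37C treatment of HepG2 cells stably carrying hPXR-Luc.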

For test [9] the target is unchanged. In words: Dual reporter qHTS for antagonist of Pregnane X Receptor (hPXR) against the NCATS DSHEA and TCM libraries: Luminescence Readout (AID 1920060). Also: 0% is about no effect. The note with it: hPXR dual reporter cells, luciferase luminescence, antagonist mode; series mostly up to 40 µM. The method, boiled down: (§2)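 Antagonist mode: rifampicin 2 uM final co-added with compounds to hPXR-LucHepG2 cells for 24 h at 37C. Viability by CellTiter-Fluor, Ex/Em 405/540 nm, 1 h; reporter by ONE-Glo luminescence.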

A short description of test [10]: Dual reporter qHTS for antagonist of Pregnane X Receptor (hPXR) against the NCATS DSHEA and TCM libraries: Fluorescence Readout (AID 1920061). Also: 0% is about no effect. The note with it: PXR dual reporter cells, antagonist mode; series mostly up to 40 µM. The gist of the method:
as §2

[11] abbreviates: measured here: PEO1 parental Z-AUC.
Where [12] appears, read: TFE3-RCC UOK109 viability, measured here: UOK109 Z-AUC.
Setting [13] is: TFE3-RCC viability, measured here: UOK124 Z-AUC.
Where [14] appears, read: TFE3-RCC viability, measured here: UOK145 Z-AUC.

Molecules are shown by their SMILES. Records with an inconclusive call do not appear. The source made the active and inactive calls. Unless noted, calls follow the shape of the dose curve; as a rule, active = well fitted curve in the direction sought with a large enough effect; inconclusive = small, poorly fitted or top-dose-only effect, or another doubt; inactive = no such curve, though single readings can be large; an effect the other way counts as inactive or inconclusive.

Chain of Nuclear receptor subfamily 1 group I member 2 (Homo sapiens) (O75469 whole entry, looked up): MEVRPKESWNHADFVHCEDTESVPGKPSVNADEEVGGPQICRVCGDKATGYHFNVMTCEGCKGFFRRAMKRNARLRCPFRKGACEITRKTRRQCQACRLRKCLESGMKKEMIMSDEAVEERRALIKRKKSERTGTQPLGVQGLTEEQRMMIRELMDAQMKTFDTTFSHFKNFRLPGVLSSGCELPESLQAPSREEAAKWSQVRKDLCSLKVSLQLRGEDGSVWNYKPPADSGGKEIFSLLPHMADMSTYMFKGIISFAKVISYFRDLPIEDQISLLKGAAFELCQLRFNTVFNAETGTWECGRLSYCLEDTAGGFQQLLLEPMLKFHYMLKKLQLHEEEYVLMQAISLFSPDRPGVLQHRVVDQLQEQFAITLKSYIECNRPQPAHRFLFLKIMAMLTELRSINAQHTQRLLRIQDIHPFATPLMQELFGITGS

As to `NC(CO)C(=O)NNCc1ccc(O)c(O)c1O` (configuration not stated), the Z-AUC is -0.229 (inactive) in test [1], -0.392 in test [1] (setting [11]) and -0.375 in [1] (measured here: PEO4 Z-AUC). For the same molecule, the z-score in [2] (setting [12]) was 0.539; in [2] (setting [13]) it was -0.122; in [2] (setting [14]), 0.506.
Consider `COc1ccccc1N1CCN(CC(O)COc2cccc3ccccc23)CC1` (configuration not stated), for which the Z-AUC in [1] was -0.153 (inactive); in [1] (setting [11]), 0.273; in [1] (measured here: PEO4 Z-AUC) it was 0.504. Moreover, the z-score in [2] (setting [12]) is 0.719; in test [2] (setting [13]), 0.448; in [2] (setting [14]), -1.51. Further, the activity, negative = inhibition in test [3] (parasite line A) was -3.66% (inactive); in [3] (parasite line B) it was -18.8% (inactive). Also, the Potency result in test [4], in test [6] and in [7] was “inactive” throughout. The Potency in test [5] is 11200 nM (active).
Turning to `CCN1CCCC1CNC(=O)c1cc(S(=O)(=O)CC)c(N)cc1OC` (configuration not stated), the results for the Z-AUC in test [1], in test [1] (setting [11]) and in test [1] (measured here: PEO4 Z-AUC) were 1.05 (inactive), 0.594 and 0.466, respectively. For the same molecule, the z-score in [2] (setting [12]) amounted to 0.976; in test [2] (setting [13]) it was 0.754; in test [2] (setting [14]), 0.815.
`Cc1ccccc1N1C(=O)c2cc(S(N)(=O)=O)c(Cl)cc2NC1C` (configuration not stated): the values for the Z-AUC in test [1], in [1] (setting [11]) and in [1] (measured here: PEO4 Z-AUC) were -0.939 (inactive), -0.663 and -0.859, respectively. Besides, the z-score in test [2] (setting [12]) is 0.956; in [2] (setting [13]), 0.478; in test [2] (setting [14]), -0.147.
On to `O=C1c2c(O)ccc(O)c2C(=O)c2c(NCCNCCO)ccc(NCCNCCO)c21`, for which the Potency in test [1] is 195 nM (active); in [2] (TFE3-RCC UOK109 viability, active = Z-AUC below -0.8 in all three lines) it was 1050 nM (active); in test [3] (parasite line A) it was 3160 nM (active); in [3] (parasite line B) it was 3160 nM (active); in test [4], 2000 nM (active); in [5], 1260 nM (active). Also, the Potency in test [6] is 2510 nM (active); in test [7], 2240 nM (active). Further, the Z-AUC in test [1] (setting [11]) was -2.48; in test [1] (measured here: PEO4 Z-AUC) it was -2.26. In addition, the z-score in test [2] (setting [12]) is -2.02; in [2] (setting [13]), -1.52; in test [2] (setting [14]) it was -2.08.
Regarding `Cn1c(=O)c2c(ncn2C)n(C)c1=O`, the molecule was called inactive in [8], in [9] and in [10]. For the same molecule, the Z-AUC is 1.16 (inactive) in test [1], 1.03 in test [1] (setting [11]) and 1.21 in test [1] (measured here: PEO4 Z-AUC). The figures for the z-score in [2] (setting [12]), in test [2] (setting [13]) and in [2] (setting [14]) were 0.696, 0.536 and 0.729, respectively. The activity, negative = inhibition in test [3] (parasite line A) was 6.06% (inactive); in test [3] (parasite line B) it was 8.5% (inactive). Besides, the Potency result in test [4], in [6] and in test [7] was “inactive” throughout.
With `CCOC(=O)C(C)(C)Oc1ccc(Cl)cc1`, the values for the Z-AUC in [1], in [1] (setting [11]) and in test [1] (measured here: PEO4 Z-AUC) were 0.714 (inactive), 0.586 and 0.762, respectively. The z-score in [2] (setting [12]) is -1.29; in [2] (setting [13]) it was 0.307; in test [2] (setting [14]), 0.606. Moreover, the activity, negative = inhibition in [3] (parasite line A) was 5.66% (inactive); in test [3] (parasite line B), 12.1% (inactive). In addition, the Potency entry in test [4], in test [5], in test [6] and in [7] was “inactive” each time.
For the molecule `CCC1(C)CC(=O)NC1=O` (configuration not stated), the Z-AUC in test [1] is 1.49 (inactive); in [1] (setting [11]) it was 1.31; in test [1] (measured here: PEO4 Z-AUC), 1.61. Moreover, the z-score is 0.867 in [2] (setting [12]), 0.609 in test [2] (setting [13]) and 0.715 in test [2] (setting [14]).
On to `CCc1cccc2c3c([nH]c12)C(CC)(CC(=O)O)OCC3` (configuration not stated), for which the Z-AUC in test [1] was 0.208 (inactive); in test [1] (setting [11]) it was 0.962; in test [1] (measured here: PEO4 Z-AUC), 0.882. The z-score in [2] (setting [12]) is 0.838; in test [2] (setting [13]) it was 0.432; in [2] (setting [14]), 0.577.
Take `COc1ccc2c(c1)c(CC(=O)O)c(C)n2C(=O)c1ccc(Cl)cc1`: the Z-AUC in test [1] was 0.8 (inactive); in test [1] (setting [11]) it was 0.391; in [1] (measured here: PEO4 Z-AUC), 0.536.
With `CN1CCN(C2=Nc3cc(Cl)ccc3Nc3ccccc32)CC1`, the Z-AUC is 0.802 (inactive) in test [1], 0.75 in [1] (setting [11]) and 0.32 in test [1] (measured here: PEO4 Z-AUC).
